For assay [1], the target named is Progesterone receptor (Homo sapiens) (UniProt P06401). The assay can be described thus: qHTS assay to identify small molecule agonists of the progesterone receptor (PR) signaling pathway (AID 1346784; calls by dose curve; also: nearly all actives have a fitted effect of over 30% in size). Put shortly:
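PR-UAS-bla HEK 293T cells (beta-lactamase reporter under UAS) in 2% charcoal-stripped FBS, dosed with 23 nL compound after 6 hr, incubated 16hr at 37C. LiveBLAzer B/G FRET substrate added, fluorescence read after 2 hours.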
(Quantitative high-throughput screening tests each substance at several concentrations.)

For assay [2] the target is unchanged. Put plainly: qHTS assay to identify small molecule antagonists of the progesterone receptor (PR) signaling pathway (AID 1346795; active = well fitted inhibition curve with a large enough effect in the signal ratio in the repeat runs, not every such curve was filed as active; the % refers to the signal ratio). Put shortly:
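PR-UAS-bla HEK293T cells with beta-lactamase reporter under UAS control, in 2% charcoal-stripped FBS, treated with compounds plus 1 nM promegestone (R5020, final) for 16 hr at 37C. Read-out: FRET beta-lactamase substrate fluorescence after 2 hr at room temperature.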

The nature of assay [3]: qHTS assay to identify small molecule antagonists of the progesterone receptor (PR) signaling pathway - cell viability counter screen (AID 1346798). Also: series mostly up to about 92 µM; nearly all actives have a fitted effect of over 50% in size. Put shortly: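 PR-UAS-bla HEK293T cells, 3,000/well in 2% charcoal-stripped FBS medium, dosed with compounds plus R5020 agonist and incubated 16 h at 37C. Viability then measured in the same wells by CellTiter-Glo luminescence after 30 min at RT.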

Assay [4] can be described thus: qHTS assay to identify small molecule agonists of the progesterone receptor (PR) signaling pathway - cell viability counter screen (AID 1346799; calls by dose curve; also: nearly all actives have a fitted effect of over 45% in size). Put shortly:
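Counter screen in the PR-UAS-bla HEK293T wells (2% charcoal-stripped FBS, 16 h compound exposure at 37 C) after the bla read. CellTiter-Glo added, 30 min at room temperature, luminescence read as cell viability.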

A short description of assay [5]: qHTS assay to identify small molecule antagonists of the TGF-beta/Smad signaling pathway - cell viability counter screen (AID 1346824). Also: nearly all actives have a fitted effect of over 50% in size. Put shortly: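 Cytotoxicity counter-screen run in the same wells as the beta-lactamase Smad reporter read: CellTiter-Glo luminescence after 30 min at room temperature. HEK 293T SBE-bla cells had 5 hr compound exposure at 37 C with TGF-beta1 (0.25 ng/mL stock).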

The nature of assay [6]: qHTS assay to identify small molecule agonists of the TGF-beta/Smad signaling pathway - cell viability counter screen (AID 1346829). Also: top concentration of the series differs between compounds; nearly all actives have a fitted effect of over 45% in size. Put shortly: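 Same-well cytotoxicity: CellTiter-Glo added after the 2 hr room-temperature beta-lactamase substrate step, luminescence measured 30 min later; cells had 5 hr of compound at 37 C.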
The nature of assay [7]: qHTS assay to identify small molecule agonists of the TGF-beta/Smad signaling pathway (AID 1346859; active = well fitted activation curve with a large enough effect in the signal ratio in the repeat runs, not every such curve was filed as active; the % refers to the signal ratio; also: series mostly up to about 77 µM). Put shortly: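 SBE-bla HEK293T cells plated overnight, then compound exposure for 5 h at 37 C. Beta-lactamase reporter read with LiveBLAzer B/G FRET substrate after 2 h at room temperature, fluorescence at 405 nm excitation, 460/530 nm emission.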
Assay [8] is described as follows: Human pregnane X receptor (PXR) small molecule agonists, qHTS cell viability counter screen (AID 1346977). Also: nearly all actives have a fitted effect of over 50% in size. Put shortly:
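PXR-Luc HepG2 cells (2,000/well, 5% charcoal-stripped FBS) preincubated 5 hr, then exposed to compounds 24 hr at 37 C. Viability read in the same wells by CellTiter-Fluor fluorescence, reagent added at 23 hr, 1 hr incubation.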

Assay [9] can be described thus: Caspase-3/7 induction in HepG2 cells by small molecules, qHTS assay (AID 1346978). Also: nearly all actives have a fitted effect of over 15% in size. Put shortly:
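Caspase-3/7 induction was measured by Caspase-Glo 3/7 luminescence (30 min, room temperature) after a 17 hr compound exposure of wild-type HepG2 cells seeded at 2,000 per well and pre-incubated 5 hr.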

Assay [10] can be described thus: Caspase-3/7 induction in CHO-K1 cells by small molecules, qHTS cell viability counter screen (AID 1346979). Also: nearly all actives have a fitted effect of over 35% in size. Put shortly:
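Wild-type CHO-K1 cells (1,500/well) treated with compound after 5 h plating; after 16 h at 37C, viability read as CellTiter-Fluor fluorescence following 1 h reagent incubation, in the same wells as the caspase read.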

Assay [11] can be described thus: Caspase-3/7 induction in CHO-K1 cells by small molecules, qHTS assay (AID 1346980). Also: nearly all actives have a fitted effect of over 15% in size. Put shortly: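 Luminescent Caspase-Glo 3/7 read (30min, room temperature) quantified apoptosis induction. Cells were wild-type CHO-K1, treated with compound for 17hr at 37 C and 5% CO2.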
Assay [12] in a line: Caspase-3/7 induction in HepG2 cells by small molecules, qHTS cell viability counter screen (AID 1346981). Also: series mostly up to about 92 µM; nearly all actives have a fitted effect of over 30% in size. Put shortly:
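Cell viability is measured as a cytotoxicity counter screen alongside the Caspase-Glo 3/7 readout in identical wells. Wild-type HepG2 cells are treated with test compounds for 16 hr at 37 C before CellTiter-Fluor addition and a 1-hr incubation.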

For assay [13], the target named is Nuclear receptor subfamily 1 group I member 2 (Homo sapiens) (UniProt O75469). Put plainly: Human pregnane X receptor (PXR) small molecule agonists, qHTS assay (AID 1346982). Also: nearly all actives have a fitted effect of over 35% in size. Also: potency is read from the fitted curve at half-maximal effect. Put shortly:
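Cells: HepG2 stably carrying PXR-Luc. Medium held 5% charcoal-stripped FBS. Compounds in DMSO added after 5 hr plating, incubated 24 hr, then luminescence quantified with ONE-Glo.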

Assay [14] deals with Cytochrome P450 2D6 (Homo sapiens) (UniProt P10635). Put plainly: Cytochrome P450 Family 2 Subfamily D Member 6 (CYP2D6) small molecule antagonists: luciferase reporter qHTS assay (AID 1671196). Also: series mostly up to about 120 µM; nearly all actives have a fitted effect of over 50% in size. Put shortly: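 Enzyme and proluciferin substrate were first combined with test chemical for 10 min at room temperature. Adding NADPH regeneration solution started a 1 h reaction, stopped with luciferin detection reagent and read by luminescence 20 min later.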
Sequence of Cytochrome P450 2D6 (Homo sapiens) (P10635 whole entry, looked up): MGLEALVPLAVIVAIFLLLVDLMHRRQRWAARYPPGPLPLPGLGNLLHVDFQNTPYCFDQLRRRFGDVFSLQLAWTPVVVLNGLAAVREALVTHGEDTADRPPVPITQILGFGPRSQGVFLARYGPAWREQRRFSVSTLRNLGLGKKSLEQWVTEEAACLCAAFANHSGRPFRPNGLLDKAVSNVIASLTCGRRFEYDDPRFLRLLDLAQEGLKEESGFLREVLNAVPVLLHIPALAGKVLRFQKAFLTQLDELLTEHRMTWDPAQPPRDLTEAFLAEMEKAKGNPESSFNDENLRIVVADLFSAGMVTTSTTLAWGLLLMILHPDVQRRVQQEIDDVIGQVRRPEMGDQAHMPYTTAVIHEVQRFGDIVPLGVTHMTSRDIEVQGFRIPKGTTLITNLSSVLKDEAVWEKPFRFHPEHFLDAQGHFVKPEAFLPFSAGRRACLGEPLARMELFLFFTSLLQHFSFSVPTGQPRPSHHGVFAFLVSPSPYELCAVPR
Background: A reporter such as luciferase makes a cellular process visible.

The target in assay [15] is Cytochrome P450 2C19 (Homo sapiens) (UniProt P33261). The assay can be described thus: Cytochrome P450 Family 2 Subfamily C Member 19 (CYP2C19) small molecule antagonists: luciferase reporter qHTS assay (AID 1671197). Also: series mostly up to about 120 µM; nearly all actives have a fitted effect of over 65% in size. Put shortly: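 Quantitative high-throughput screen of the Tox21 library using CYP2C19 with proluciferin substrate. Reaction: NADPH regeneration, 37C, 1 h, after 10 min compound preincubation at room temperature. Readout: luminescence.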
Sequence of Cytochrome P450 2C19 (Homo sapiens) (P33261 whole entry, looked up): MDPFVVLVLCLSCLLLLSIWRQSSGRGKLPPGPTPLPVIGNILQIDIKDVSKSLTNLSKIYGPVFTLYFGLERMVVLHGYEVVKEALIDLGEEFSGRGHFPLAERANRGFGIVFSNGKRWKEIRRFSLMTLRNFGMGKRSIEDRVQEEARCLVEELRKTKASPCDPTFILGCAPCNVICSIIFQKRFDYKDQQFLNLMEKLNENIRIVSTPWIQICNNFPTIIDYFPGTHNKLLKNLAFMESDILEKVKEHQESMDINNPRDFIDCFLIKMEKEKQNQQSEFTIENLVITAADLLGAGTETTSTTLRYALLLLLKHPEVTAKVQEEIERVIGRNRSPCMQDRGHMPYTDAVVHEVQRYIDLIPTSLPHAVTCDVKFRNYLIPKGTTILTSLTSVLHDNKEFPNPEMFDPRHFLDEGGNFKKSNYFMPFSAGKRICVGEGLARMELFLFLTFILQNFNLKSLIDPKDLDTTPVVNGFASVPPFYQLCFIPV

In assay [16] the target is Thyrotropin-releasing hormone receptor (Homo sapiens) (UniProt P34981). The assay can be described thus: qHTS assay to identify small molecule antagonists of the thyrotropin-releasing hormone receptor (TRHR) signaling pathway (AID 1346877; active = well fitted inhibition curve with a large enough effect in the repeat runs, not every such curve was filed as active; also: series mostly up to about 51 µM). Put shortly: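 Antagonism is measured as suppression of the calcium response to 1 nM TRH in TRHR-HEK293 cells that have been dye-loaded for 2 h at 37 °C after overnight plating. Each compound is tested at 15 concentrations in triplicate.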
Sequence of Thyrotropin-releasing hormone receptor (Homo sapiens) (P34981 whole entry, looked up): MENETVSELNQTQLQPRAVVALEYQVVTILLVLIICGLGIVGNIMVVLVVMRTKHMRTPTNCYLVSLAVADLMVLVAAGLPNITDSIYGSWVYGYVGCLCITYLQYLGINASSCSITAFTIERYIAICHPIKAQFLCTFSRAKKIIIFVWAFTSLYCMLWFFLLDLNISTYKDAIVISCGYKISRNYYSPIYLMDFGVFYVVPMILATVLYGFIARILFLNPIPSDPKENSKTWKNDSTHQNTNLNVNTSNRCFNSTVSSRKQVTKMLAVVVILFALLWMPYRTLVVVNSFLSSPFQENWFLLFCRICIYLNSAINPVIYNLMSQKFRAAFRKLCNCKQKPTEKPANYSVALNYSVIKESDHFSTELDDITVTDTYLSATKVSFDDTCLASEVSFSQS

For assay [17] the target is unchanged. Put plainly: qHTS assay to identify small molecule agonists of the thyrotropin-releasing hormone receptor (TRHR) signaling pathway (AID 1346891; calls by dose curve; also: series mostly up to about 58 µM). Put shortly:
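HEK293 cells expressing TRHR plated 18 h at 37 C/5% CO2, calcium dye-loaded 2 h at 37 C, then compound added (agonist mode); kinetic calcium fluorescence read 3 min at 1 s intervals; 15 concentrations in triplicate.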

Assay [18] addresses Nuclear receptor subfamily 1 group I member 2 (Rattus norvegicus) (UniProt Q9R1A7). The assay can be described thus: Rat pregnane X receptor (rPXR) activation by small molecules, qHTS assay (AID 1346983). Also: nearly all actives have a fitted effect of over 20% in size. The conditions noted are these: rPXR luciferase reporter cells, One-Glo luminescence, 24 h; hits give high values. Put shortly:
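Luminescent readout (One-Glo luciferase, 30 min room temperature) followed 24 hr compound treatment at 37 C of rPXR cells plated 2,000 per well and preincubated 5hr; qHTS format with compounds delivered in DMSO.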

Assay [19] deals with Nuclear receptor subfamily 1 group I member 2 (Homo sapiens) (UniProt O75469). The assay can be described thus: CYP3A4 induction through human pregnane X receptor (PXR) by small molecules, qHTS assay (AID 1346984). Also: nearly all actives have a fitted effect of over 40% in size. Put shortly: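 Quantitative HTS in DPX-2 cells, i.e. HepG2 transfected with PXR response element and CYP3A4-promoter luciferase. Compounds in DMSO incubated 24hr at 37C; then P450-Glo CYP3A4 substrate, 3uM final, 3hr; One-Glo luminescence.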
Sequence of Nuclear receptor subfamily 1 group I member 2 (Homo sapiens) (O75469 whole entry, looked up): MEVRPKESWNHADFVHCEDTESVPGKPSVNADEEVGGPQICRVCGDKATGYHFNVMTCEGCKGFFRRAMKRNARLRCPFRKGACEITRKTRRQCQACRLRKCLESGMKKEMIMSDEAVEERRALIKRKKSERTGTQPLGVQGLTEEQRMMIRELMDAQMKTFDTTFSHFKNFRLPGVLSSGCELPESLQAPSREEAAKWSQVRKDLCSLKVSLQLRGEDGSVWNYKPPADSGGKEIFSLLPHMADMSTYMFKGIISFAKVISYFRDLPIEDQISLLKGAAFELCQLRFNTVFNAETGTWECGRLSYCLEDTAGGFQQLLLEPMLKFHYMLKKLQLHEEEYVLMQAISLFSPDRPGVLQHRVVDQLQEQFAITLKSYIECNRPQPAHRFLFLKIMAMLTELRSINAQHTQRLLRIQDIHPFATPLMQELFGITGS

The target is the same in assay [20]. The assay can be described thus: Human pregnane X receptor (PXR) activation by small molecules, qHTS assay (AID 1346985). Also: nearly all actives have a fitted effect of over 40% in size. Put shortly: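 DPX-2 cells (HepG2 co-transfected with a PXR response element and a CYP3A4-promoter luciferase construct) were seeded at 2,000 per well, rested 5 hr at 37C, then exposed to DMSO-dissolved compounds for 24 hr. Activation was read as luciferase luminescence.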

Molecules are shown by their SMILES. Unmarked numbers belong to inactive results. Inconclusive results are not listed. More than one record can exist for a structure, and the calls need not agree. Calls of active or inactive are those of the source. Unless noted, calls follow the shape of the dose curve; as a rule, active = well fitted curve in the direction sought with a large enough effect in the repeat runs; inconclusive = weak or mixed curves; inactive = no such curve, though single readings can be large; an effect the other way counts as inactive or inconclusive.
% is scaled to controls: 0 for no effect and ±100 for the full control effect.

Sequence of Progesterone receptor (Homo sapiens) (P06401 whole entry, looked up): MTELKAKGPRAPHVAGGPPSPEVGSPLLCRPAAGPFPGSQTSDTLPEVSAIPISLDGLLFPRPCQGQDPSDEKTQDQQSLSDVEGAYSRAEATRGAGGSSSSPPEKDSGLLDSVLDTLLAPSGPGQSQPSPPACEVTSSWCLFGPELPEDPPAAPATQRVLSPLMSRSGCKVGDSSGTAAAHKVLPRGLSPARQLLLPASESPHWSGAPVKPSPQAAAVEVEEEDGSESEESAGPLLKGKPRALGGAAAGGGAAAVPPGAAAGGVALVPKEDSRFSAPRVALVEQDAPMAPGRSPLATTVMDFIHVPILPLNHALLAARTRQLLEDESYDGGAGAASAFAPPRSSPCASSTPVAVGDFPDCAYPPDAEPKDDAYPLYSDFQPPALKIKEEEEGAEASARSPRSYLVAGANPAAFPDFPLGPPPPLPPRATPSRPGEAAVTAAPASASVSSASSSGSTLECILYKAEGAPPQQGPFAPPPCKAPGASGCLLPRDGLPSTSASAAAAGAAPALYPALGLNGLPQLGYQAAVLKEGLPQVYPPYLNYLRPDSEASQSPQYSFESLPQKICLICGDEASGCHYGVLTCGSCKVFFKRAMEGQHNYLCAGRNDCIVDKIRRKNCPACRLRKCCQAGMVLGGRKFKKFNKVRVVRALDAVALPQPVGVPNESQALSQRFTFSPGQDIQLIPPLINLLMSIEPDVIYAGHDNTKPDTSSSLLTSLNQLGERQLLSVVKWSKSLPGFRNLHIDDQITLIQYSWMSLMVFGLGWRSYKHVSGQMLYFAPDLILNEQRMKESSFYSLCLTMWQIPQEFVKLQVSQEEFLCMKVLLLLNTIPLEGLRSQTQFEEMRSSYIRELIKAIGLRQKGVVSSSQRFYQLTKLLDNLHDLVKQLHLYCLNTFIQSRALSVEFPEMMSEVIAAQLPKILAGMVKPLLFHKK
Sequence of Nuclear receptor subfamily 1 group I member 2 (Rattus norvegicus) (Q9R1A7 whole entry, looked up): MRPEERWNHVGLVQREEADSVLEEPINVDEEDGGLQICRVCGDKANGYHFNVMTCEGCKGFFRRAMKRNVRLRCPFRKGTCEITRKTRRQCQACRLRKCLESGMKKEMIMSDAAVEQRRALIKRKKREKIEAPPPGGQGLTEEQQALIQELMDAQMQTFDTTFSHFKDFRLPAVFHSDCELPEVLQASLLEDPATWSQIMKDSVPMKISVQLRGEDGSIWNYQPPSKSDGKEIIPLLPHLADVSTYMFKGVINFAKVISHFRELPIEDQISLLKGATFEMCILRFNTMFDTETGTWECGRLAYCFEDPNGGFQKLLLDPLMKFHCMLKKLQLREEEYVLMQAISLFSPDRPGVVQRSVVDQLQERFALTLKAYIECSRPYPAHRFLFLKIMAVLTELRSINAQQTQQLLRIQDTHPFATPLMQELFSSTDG

`CCCCCCCCCCCC(=O)N(C)CC(=O)O`: the Potency entry in assay [1], in assay [2], in [4], in assay [5], in [6] and in [7] was “inactive” throughout. The Potency result in assay [8], in assay [9], in assay [10], in [11] and in assay [12] was “inactive” throughout. Also, the activity change, negative = cytotoxicity in assay [3] was 0.0198% [at 8.39 µM]. In assay [13], the Potency is 59.2 µM (active). In assay [13], the activation was -3.89% [at 8.39 µM]. Also, the activity change, negative = inhibition in assay [14] was -25.2% [at 10.5 µM]; in [15] it was 17.6% [at 10.5 µM].

Take `OB(O)O`: the Potency result in assay [1], in assay [2], in [3], in assay [4], in assay [5] and in assay [7] was “inactive” in each case. The Potency result in [16], in assay [8], in [9], in assay [10], in [11] and in assay [12] was “inactive” throughout. Also, the Potency result in assay [13], in assay [19], in assay [14] and in assay [15] was “inactive” throughout. In addition, the molecule was classed as inactive in assay [17] and in assay [20]. Also, the max activation in assay [18] is -0.586%.

In the case of `OCc1ccc(Cl)cc1Cl`, the Potency result in assay [1], in [2], in [3], in assay [4], in assay [5] and in assay [7] was “inactive” each time. In addition, the Potency entry in assay [16], in assay [8], in assay [9], in assay [10], in assay [11] and in assay [12] was “inactive” each time. For the same molecule, the Potency entry in [13], in assay [19], in assay [14] and in assay [15] was “inactive” in each case. Also, the call in assay [17] and in assay [20] was inactive. For the same molecule, the max activation in assay [18] was -2.12%.

For the origin of these results see PubChem BioAssay (Tox21).
